# Measured values taken from ChEMBL document CHEMBL3988442, “University of Dundee, Small-Polar-MMV Screening Library” (2021).
# Out of some 38,000 compounds screened, about 1,200 (3.2%) showed an effect of 50% or more. The median lay at about -58%. Shown is part of a subset that was picked to be rich in strong results.
# System: Plasmodium falciparum
# Assay: Calibr Malaria Delayed Death Assay SOP
# Format: functional, organism-based
# Parameters: scale not given: in the data most compounds retested in dose-response had high values
# Settings: concentration 4.99e-06 (unit not given; other assays of the set use mol/L)
row,SMILES,Percent Effect
1,COc1cc(-c2cc(=O)[nH]cn2)cc(OC)c1OC,-8.244%
2,Cc1cnccc1N1CCN(C[C@]2(O)CCCN3CCCC[C@@H]32)CC1,73.88%
3,O=C(O)C(F)(F)F.O=C(c1ccoc1)N1CCOCC2(CCN(C3CCOCC3)C2)C1 (configuration not stated),-39.42%
4,CC(C)c1nccc(C2(c3ccccc3Cl)CCNCC2)n1,83.06%
5,CSCc1cccc(S(=O)(=O)NCCO)c1,-54.99%
6,CNc1nnc(SCc2nnc(C(C)(C)C)o2)s1,-74.95%
7,Cn1cc(CN2CCOC3(CCCN(c4cccc(F)c4)C3)C2)cn1.O=C(O)C(F)(F)F.O=C(O)C(F)(F)F (configuration not stated),-10.6%
8,CC(C)N1CC[C@H]2[C@H](C[C@@H](Cn3cccn3)N2c2nccs2)C1.O=C(O)C(F)(F)F.O=C(O)C(F)(F)F.O=C(O)C(F)(F)F,65%
9,Cc1ccnc(N2CCC(OCCN3CCCCC3)C2)n1 (configuration not stated),-84.22%
10,O=C(C1CC1)N1CCCN(c2ncnc3c2CCNCC3)CC1,-49.17%
11,CCN(CC)Cc1ccccc1NC(=O)N(C)Cc1ccc(OC)cc1,39.65%
12,O=C(NCCCn1ccccc1=O)c1cnc(-c2ccsc2)s1,-39.04%
13,CC(=O)NCCOc1cccc(Br)c1,-82.47%
14,CC1CCCCN1CCNC(=O)c1ccn(-c2ccc(F)cc2)n1 (configuration not stated),33.02%
15,c1coc(CN2CCc3ncnc(C4CCOC4)c3CC2)c1 (configuration not stated),-48.34%
16,CCn1ccnc1C1CCN(Cc2cccc(C)n2)CC1,-98.55%
17,Cc1cc(CN2CCC(C3CCN(CCc4ccccc4)C3)CC2)[nH]n1 (configuration not stated),35.64%
18,Fc1ccc(CN2CCC3(CCCN(c4nncs4)C3)C2)cc1.O=C(O)C(F)(F)F (configuration not stated),-107.3%
19,CC(C)c1nccn1-c1cncc(C2CCCN(C3CCCCC3)C2)n1 (configuration not stated),18.59%
20,Cc1ccccc1CN(CCN(C)C)Cc1ccc(S(C)(=O)=O)cc1,79.52%
21,Cc1nn2c(-c3cnn(C)c3)nnc2s1,-96.58%
22,CC(C)N(CCNC(=O)c1ccc(S(=O)(=O)NC2CC2)cc1)C(C)C,3.108%
23,CC[C@H]1CN(C(=O)CCn2c(C)cccc2=O)CC[C@@]1(C)O,-150.9%
24,COc1ccc(-c2cc(C3(O)CCOC(C)(C)C3)on2)cc1 (configuration not stated),-20.9%
25,C[C@]1(O)CCN(Cc2c[nH]cn2)C[C@@H]1Oc1cccc(F)c1,-164.2%
26,C[C@@H]1CN(C2(C(=O)N3CCOCC3)Cc3ccccc3C2)C[C@H](C)O1,-24.87%
27,CO[C@@H]1CCN(Cc2nccs2)C[C@@H]1Cc1ccccc1.O=C(O)C(F)(F)F,-15.24%
